{
  "source": "PubChem BioAssay AID1159580",
  "about": "(chemical genetic matrix, 2015)",
  "experiment": "chemical genetic growth profiling, strain panel (AID 1159580);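 note: tested at 20 µM; growth read once vehicle control cultures reached saturation at 30 °C; 1 = growth at the plate median or of vehicle wells; lower values mean less growth of the strain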",
  "conditions": "S. cerevisiae deletion strains, growth OD",
  "note": "Hit rate of the full screen: of about 5,500 compounds, about 2,000 (36%) were called active. About 18% were inconclusive and are not listed. The list shows a part of the results. Unmarked numbers belong to inactive results. Cut-off read from the data, not from the text of the source: active = normalized growth mostly below about 0.91 (no sharp cut-off); inconclusive = no clear call, values can overlap the other calls; inactive = mostly above about 0.92.",
  "data": [
    {"smiles": "Oc1cc(O)c2c(c1)OC(c1cc(O)c(O)c(O)c1)C(O)C2c1c(O)cc(O)c2c1OC(c1cc(O)c(O)c(O)c1)C(O)C2c1c(O)cc(O)c2c1OC(c1cc(O)c(O)c(O)c1)C(O)C2", "note": "(stereo not given)", "values": [
      {"measurement": "normalized growth", "setting": "locus YAL013W, strain DEP1, hits give low values", "result": 0.977},
      {"measurement": "normalized growth", "setting": "locus YBR021W, strain FUR4, hits give low values", "result": 1.02},
      {"measurement": "normalized growth", "setting": "locus YBR229C, strain ROT2, hits give low values", "result": 0.992},
      {"measurement": "normalized growth", "setting": "locus YCL029C, strain bik1, hits give low values", "result": 0.999},
      {"measurement": "normalized growth", "setting": "locus YDL035C, strain GPR1, hits give low values", "result": 0.889},
      {"measurement": "normalized growth", "setting": "locus YDL074C, strain BRE1, hits give low values", "result": 0.846},
      {"measurement": "normalized growth", "setting": "locus YDL101C, strain DUN1, hits give low values", "result": 0.913},
      {"measurement": "normalized growth", "setting": "locus YDL134C, strain PPH21, hits give low values", "result": 0.937},
      {"measurement": "normalized growth", "setting": "locus YDL185W, strain tfp1, hits give low values", "result": 0.973},
      {"measurement": "normalized growth", "setting": "locus YDL192W, strain arf1, hits give low values", "result": 0.948},
      {"measurement": "normalized growth", "setting": "locus YDR101C, strain arx1, hits give low values", "result": 1.03},
      {"measurement": "normalized growth", "setting": "locus YDR150W, strain NUM1, hits give low values", "result": 0.964},
      {"measurement": "normalized growth", "setting": "locus YDR162C, strain NBP2, hits give low values", "result": 0.84},
      {"measurement": "normalized growth", "setting": "locus YDR318W, strain mcm21, hits give low values", "result": 0.973},
      {"measurement": "normalized growth", "setting": "locus YDR388W, hits give low values", "result": 1},
      {"measurement": "normalized growth", "setting": "locus YDR502C, strain sam2, hits give low values", "result": 0.979},
      {"measurement": "normalized growth", "setting": "locus YEL061C, strain CIN8, hits give low values", "result": 0.933},
      {"measurement": "normalized growth", "setting": "locus YER110C, hits give low values", "result": 1.02},
      {"measurement": "normalized growth", "setting": "locus YER155C, strain BEM2, hits give low values", "result": 1.02},
      {"measurement": "normalized growth", "setting": "locus YER167W, strain BCK2, hits give low values", "result": 1.02},
      {"measurement": "normalized growth", "setting": "locus YGL078C, strain dbp3, hits give low values", "result": 1.02},
      {"measurement": "normalized growth", "setting": "locus YGL086W, strain mad1, hits give low values", "result": 0.964},
      {"measurement": "normalized growth", "setting": "locus YGL248W, strain PDE1, hits give low values", "result": 0.911},
      {"measurement": "normalized growth", "setting": "locus YGR078C, strain PAC10, hits give low values", "result": 0.918},
      {"measurement": "normalized growth", "setting": "locus YGR135W, strain pre9, hits give low values", "result": 0.912},
      {"measurement": "normalized growth", "setting": "locus YGR229C, strain SMI1, hits give low values", "result": "0.747 (active)"},
      {"measurement": "normalized growth", "setting": "locus YGR252W, strain gcn5, hits give low values", "result": 0.963},
      {"measurement": "normalized growth", "setting": "locus YHR030C, strain SLT2, hits give low values", "result": 0.972},
      {"measurement": "normalized growth", "setting": "locus YHR079C, strain IRE1 (second series), hits give low values", "result": 1.04},
      {"measurement": "normalized growth", "setting": "locus YHR094C, strain hxt1, hits give low values", "result": 1.02},
      {"measurement": "normalized growth", "setting": "locus YHR129C, strain ARP1, hits give low values", "result": "0.915 (active)"},
      {"measurement": "normalized growth", "setting": "locus YHR200W, strain rpn10, hits give low values", "result": 0.98},
      {"measurement": "normalized growth", "setting": "locus YIL066C, strain RNR3, hits give low values", "result": 0.919},
      {"measurement": "normalized growth", "setting": "locus YIL073C, strain SPO22, hits give low values", "result": 0.9},
      {"measurement": "normalized growth", "setting": "locus YIL125W, strain kgd1, hits give low values", "result": 1.02},
      {"measurement": "normalized growth", "setting": "locus YIR030C, strain dcg1, hits give low values", "result": 1},
      {"measurement": "normalized growth", "setting": "locus YJL095W, strain BCK1, hits give low values", "result": 0.845},
      {"measurement": "normalized growth", "setting": "locus YJL134W, strain LCB3, hits give low values", "result": 0.99},
      {"measurement": "normalized growth", "setting": "locus YJL168C, strain set2, hits give low values", "result": 1},
      {"measurement": "normalized growth", "setting": "locus YJL187C, strain SWE1 (second series), hits give low values", "result": "0.775 (active)"},
      {"measurement": "normalized growth", "setting": "locus YJR043C, strain POL32, hits give low values", "result": 0.857},
      {"measurement": "normalized growth", "setting": "locus YKL009W, strain mrt4, hits give low values", "result": "1.15 [resistant] (active)"},
      {"measurement": "normalized growth", "setting": "locus YKL068W, hits give low values", "result": 1.02},
      {"measurement": "normalized growth", "setting": "locus YKL085W, strain MDH1 (second series), hits give low values", "result": 1.01},
      {"measurement": "normalized growth", "setting": "locus YKL085W, strain MDH1, hits give low values", "result": 1.01},
      {"measurement": "normalized growth", "setting": "locus YKL190W, strain CNB1, hits give low values", "result": 0.961},
      {"measurement": "normalized growth", "setting": "locus YKR001C, strain vps1, hits give low values", "result": 0.982},
      {"measurement": "normalized growth", "setting": "locus YLR039C, strain RIC1, hits give low values", "result": 0.836},
      {"measurement": "normalized growth", "setting": "locus YLR058C, strain SHM2, hits give low values", "result": "0.835 (active)"},
      {"measurement": "normalized growth", "setting": "locus YLR102C, strain apc9, hits give low values", "result": 1.02},
      {"measurement": "normalized growth", "setting": "locus YLR262C, strain YPT6, hits give low values", "result": 0.935},
      {"measurement": "normalized growth", "setting": "locus YLR268W, strain sec22, hits give low values", "result": 0.96},
      {"measurement": "normalized growth", "setting": "locus YLR330W, strain CHS5, hits give low values", "result": 1},
      {"measurement": "normalized growth", "setting": "locus YLR342W, strain FKS1 (second series), hits give low values", "result": 0.919},
      {"measurement": "normalized growth", "setting": "locus YLR371W, strain rom2, hits give low values", "result": 0.91},
      {"measurement": "normalized growth", "setting": "locus YLR418C, strain cdc73, hits give low values", "result": 0.92},
      {"measurement": "normalized growth", "setting": "locus YML016C, strain PPZ1, hits give low values", "result": 0.94},
      {"measurement": "normalized growth", "setting": "locus YML032C, strain rad52, hits give low values", "result": 1},
      {"measurement": "normalized growth", "setting": "locus YML124C, strain tub3, hits give low values", "result": 1.01},
      {"measurement": "normalized growth", "setting": "locus YMR078C, strain ctf18, hits give low values", "result": 1.01},
      {"measurement": "normalized growth", "setting": "locus YMR223W, strain ubp8, hits give low values", "result": 0.947},
      {"measurement": "normalized growth", "setting": "locus YMR307W, strain GAS1, hits give low values", "result": 0.928},
      {"measurement": "normalized growth", "setting": "locus YNL067W, strain RPL9B, hits give low values", "result": 0.917},
      {"measurement": "normalized growth", "setting": "locus YNL233W, strain BNI4, hits give low values", "result": 0.945},
      {"measurement": "normalized growth", "setting": "locus YNL250W, strain rad50, hits give low values", "result": 1},
      {"measurement": "normalized growth", "setting": "locus YNL271C, strain bni1, hits give low values", "result": 0.989},
      {"measurement": "normalized growth", "setting": "locus YNL298W, strain CLA4, hits give low values", "result": 1.01},
      {"measurement": "normalized growth", "setting": "locus YNL307C, strain MCK1, hits give low values", "result": 1.02},
      {"measurement": "normalized growth", "setting": "locus YNL322C, strain KRE1, hits give low values", "result": "0.916 (active)"},
      {"measurement": "normalized growth", "setting": "locus YNR052C, strain pop2, hits give low values", "result": 0.952},
      {"measurement": "normalized growth", "setting": "locus YOL012C, strain htz1", "result": 0.566},
      {"measurement": "normalized growth", "setting": "locus YOL147C, strain pex11, hits give low values", "result": 1.01},
      {"measurement": "normalized growth", "setting": "locus YOR061W, strain CKA2, hits give low values", "result": 0.931},
      {"measurement": "normalized growth", "setting": "locus YOR069W, strain VPS5, hits give low values", "result": 0.976},
      {"measurement": "normalized growth", "setting": "locus YOR136W, strain idh2, hits give low values", "result": 1.02},
      {"measurement": "normalized growth", "setting": "locus YOR144C, strain elg1, hits give low values", "result": 1},
      {"measurement": "normalized growth", "setting": "locus YOR184W, strain ser1, hits give low values", "result": 0.968},
      {"measurement": "normalized growth", "setting": "locus YOR316C, strain cot1, hits give low values", "result": 1.01},
      {"measurement": "normalized growth", "setting": "locus YPL055C, strain LGE1, hits give low values", "result": 0.886},
      {"measurement": "normalized growth", "setting": "locus YPL241C, strain CIN2, hits give low values", "result": 0.974},
      {"measurement": "normalized growth", "setting": "locus YPR119W, strain clb2, hits give low values", "result": 1.02},
      {"measurement": "normalized growth", "setting": "locus YPR141C, strain kar3, hits give low values", "result": 1},
      {"measurement": "normalized growth", "setting": "locus YPR163C, strain tif3, hits give low values", "result": 1.01},
      {"measurement": "normalized growth", "setting": "locus YPR167C, strain met16, hits give low values", "result": 0.982},
      {"measurement": "normalized growth", "setting": "strain wtn01, hits give low values", "result": 1.01}
    ]}
  ]
}
